Results: PubChem BioAssay AID504848 (National Center for Advancing Translational Sciences (NCATS), 2011)
The whole screen tested about 2,300 compounds, of which about 1,400 (61%) were called active. Inconclusive results (about 29%) are left out. The call rests on the fitted dose curve; in most records, active means well fitted inhibition curve with a large enough effect; inconclusive means small, poorly fitted or top-dose-only effect, or effect the other way; inactive means no such curve, though single readings can be large or run the other way. So high a share suggests a set chosen from earlier hits. The list shows a part of the results.

Assay: Confirmation screen for delayed death inhibitors of the malarial parasite plastid, 96 hour incubation; further: nearly all actives have a fitted effect of over 60% in size
Details: P. falciparum luciferase growth in erythrocytes; series mostly up to 28.7 µM
Outline: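 Two-generation (96 h, 37 C) exposure of P. falciparum carrying an integrated firefly luciferase reporter in erythrocytes, 0.1% parasitemia and 2% hematocrit final, Albumax-supplemented RPMI. Luminescence decrease measures growth inhibition.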
Potency means the concentration at half of the fitted maximal effect.

Row | Structure (SMILES) | Potency
1 | Cc1cc(NC(=O)CN2C(=O)NC(c3ccccc3)(c3ccc(C)c(C)c3)C2=O)no1 (stereo not drawn) | 11.2 µM (active)
2 | COC(=O)[C@@H]1C[C@]2(OC(=O)c3ccccc3)C=CC(=O)C[C@@H]2N1C(=O)OCc1ccccc1 | 12.6 µM (active)
3 | COCCN(C(=O)CCCC(=O)Nc1ccccn1)C(C(=O)NC1CCCCC1)c1ccc(C)cc1 (stereo not drawn) | 10 µM (active)
4 | Cc1ccc2cc3cc(C(=O)NCCCN4CCCC4=O)oc3nc2c1 | 1 µM (active)
5 | CC1=CC(C)(C)N2C(=O)C3(NCCc4c3[nH]c3ccccc43)c3cc(C)cc1c32 (stereo not drawn) | 11.2 µM (active)
6 | CO[C@H]1OC2O[C@@]3(C)CC[C@H]4[C@H](C)CC[C@@H]([C@H]1C)[C@@]24OO3 (stereo partly drawn) | 0.0631 µM (active)
7 | COc1ccccc1NS(=O)(=O)c1ccc2oc(SCc3ccc(C#N)cc3)nc2c1 | 12.6 µM (active)
8 | Cc1ccccc1C1=NC(C(F)(F)F)(C(F)(F)F)c2c(n(-c3ccc(F)cc3)c(=O)[nH]c2=O)N1 | 11.2 µM (active)
9 | COC(=O)/C(=C\c1cc(OC)c(OC)c(OC)c1)c1nc2ccccc2[nH]1 | 11.2 µM (active)
10 | O=C(c1ccc(Cl)cc1)C(CN1CCCCC1)c1ccccc1 (stereo not drawn) | 12.6 µM (active)
11 | COc1cc2cc(CN(CCc3ccccc3C)C(=S)NCCCN3CCOCC3)c(=O)[nH]c2cc1OC | 4.47 µM (active)
12 | COc1ccc(/C=C/C(=O)c2ccc([N+](=O)[O-])o2)cc1OC | 11.2 µM (active)
13 | CCC(=O)c1ccc(N2CCN(C(=O)c3cc([N+](=O)[O-])ccc3N3CCN(C)CC3)CC2)c(F)c1 | 11.2 µM (active)
14 | O=C(CCl)Nc1c2c(nn1-c1ccccc1)CSC2 | 2.24 µM (active)
15 | COc1cc2c(cc1OC)CN(C(=O)COc1ccccc1C#N)CC2 | inactive
16 | O=C(O)CCn1c(-c2ccccc2)cc2c1CCCC2=O | inactive
17 | O=C(COc1ccc(Cl)cc1)NCc1nnc2c3ccccc3c(-c3ccccc3)nn12 | 12.6 µM (active)
18 | COc1cccc2sc(Nc3nnc(-c4ccccc4Cl)o3)nc12 | inactive
19 | COC(=O)C1=CN(Cc2ccc(F)cc2)C=C(C(=O)OC)C1c1ccc(O)c(OC)c1 | 10 µM (active)
20 | c1ccc(SCc2cn(C[C@H]3CC[C@@H]([C@@H]4CC[C@H](Cn5cc(CSc6ccccc6)nn5)O4)O3)nn2)cc1 | 11.2 µM (active)

Row | Structure (SMILES) | Potency
21 | COc1ccc2c(C)c(CCC(=O)NC3CC3)c(=O)oc2c1C | 3.55 µM (active)
22 | Nc1ccccc1SSc1ccccc1N | 7.94 µM (active)
23 | Oc1ccc(Cl)cc1CNc1cnc2ccccc2c1 | 11.2 µM (active)
24 | Cc1ccc(Oc2nc3ccccn3c(=O)c2/C=C(\C#N)C(=O)NC2CCS(=O)(=O)C2)c(C)c1 (stereo not drawn) | 10 µM (active)
25 | CCn1c(=O)c(CCC(=O)N2CCOCC2)c(C)c2c(C)nn(-c3ccccc3)c21 | 10 µM (active)
26 | CC(C)(C)C(=O)/C(=C\c1cccc([N+](=O)[O-])c1)n1cncn1 | 10 µM (active)
27 | CC(=O)Nc1ccc(NC(=O)c2ccc(C3SCC(=O)N3CCc3ccccc3)cc2)cc1 (stereo not drawn) | 12.6 µM (active)
28 | CCN(CC)C(=O)C1CCCN(C(=O)c2cc(COc3ccc4ncccc4c3)on2)C1 (stereo not drawn) | 11.2 µM (active)
29 | Cc1ccc(C)c(N(CC(=O)Nc2cc(Cl)ccc2Oc2ccccc2)S(C)(=O)=O)c1 | 8.91 µM (active)
30 | CN(C)S(=O)(=O)c1cc(NC(=O)c2cc(=O)c3ccccc3o2)ccc1Cl | 5.01 µM (active)
31 | O=C(Nn1c(-c2ccccc2)nc2ccccc2c1=O)c1ccco1 | inactive
32 | COc1ccc(C(=O)Nc2c(N)nc(SCC(=O)Nc3ccc(NC(C)=O)cc3)[nH]c2=O)cc1OC | 12.6 µM (active)
33 | CC1=Nc2cc(C(=O)N3CCCC3)ccc2Sc2ccc(C)cc21 | 0.891 µM (active)
34 | COc1ccc(Cl)cc1NC(=O)C1Cc2cc(S(=O)(=O)N3CCCC3)ccc2N1C(C)=O (stereo not drawn) | 11.2 µM (active)
35 | COc1ccc(C)c2sc(NC(=O)CCS(=O)(=O)c3ccccc3)nc12 | inactive
36 | Cc1ccc(CNC(=O)COc2ccccc2-c2ccccc2)cc1 | 11.2 µM (active)
37 | Cc1ccc(OCC(=O)Nn2cnnc2)c(Br)c1 | inactive
38 | Cc1ccccc1-n1nc2c(c1NC(=O)C1CCCC1)CS(=O)(=O)C2 | inactive
39 | CSc1ccc(/C=C/C(=O)c2ccc(NC(=O)C(C)C)cc2)cc1 | inactive
40 | Cc1c(NC(=O)c2ccc(Cl)c(S(=O)(=O)N3CCCCC3)c2)c(=O)n(-c2ccccc2)n1C | 10 µM (active)

Row | Structure (SMILES) | Potency
41 | CC(NC(=O)c1ccc([N+](=O)[O-])o1)C12CC3CC(CC(C3)C1)C2 (stereo not drawn) | 6.31 µM (active)
42 | COc1ccc(NC(=O)c2c(-c3c(Cl)cccc3Cl)noc2C)c(OC)c1 | 2.24 µM (active)
43 | CN(C(=O)COc1coc(CN2CCN(c3ccccc3)CC2)cc1=O)c1ccccc1 | 10 µM (active)
44 | CCC(=O)N1CCc2cc(S(=O)(=O)N3CCCCCC3)ccc21 | 12.6 µM (active)
45 | CNC(=S)N(CCc1c(C)[nH]c2ccc(C)cc12)Cc1cc(OC)c(OC)c(OC)c1 | 11.2 µM (active)
46 | CCOC(=O)C1=C(NC(=S)NC(=O)c2ccccc2)c2ccccc2CC1(C)CC (stereo not drawn) | 11.2 µM (active)
47 | Brc1c(CSc2nc3ccccc3s2)nc2ncccn12 | 6.31 µM (active)
48 | CCNC(=O)NC(=O)C(C)OC(=O)c1oc2ccccc2c1CSC1CCCCC1 (stereo not drawn) | inactive
49 | Cn1c(=O)[nH]c(=O)c2c1nc(NCc1ccccc1)n2Cc1ccc(F)cc1 | 3.55 µM (active)
50 | O=C(Nc1nc(-c2ccccn2)cs1)C1COc2ccccc2O1 (stereo not drawn) | 6.31 µM (active)
51 | CCOc1cc(/C=C2/C(=O)ON=C2C)ccc1OCc1ccccc1 | inactive
52 | Cc1ccc(-c2nc(-c3cccnc3)sc2CC(=O)Nc2ccc(C)c(Cl)c2)cc1 | 4.47 µM (active)
53 | CCN(CC(=O)Nc1ccc(S(=O)(=O)N2CCOCC2)cc1)Cc1ccccc1 | 10 µM (active)
54 | COC(=O)c1c(NC(=O)c2cccc(N3C(=O)CCC3=O)c2)sc2c1CCN(C(C)=O)C2 | 11.2 µM (active)
55 | CCCN1CCN(CCCNC(=O)c2cc3c(s2)-c2c(C)cccc2OC3)CC1 | 12.6 µM (active)
56 | COc1ccccc1CNC(=O)CN1C(=O)NC(c2ccccc2)(c2ccc(C)c(C)c2)C1=O (stereo not drawn) | 12.6 µM (active)
57 | COc1ccc(N(CC(=O)NCCSCc2ccc(C)cc2)S(=O)(=O)c2ccccc2)cc1 | 12.6 µM (active)
58 | CCC(CC)COC(=O)C1=C(C)NC(=O)NC1c1ccccc1Br (stereo not drawn) | 10 µM (active)
